Results published in PubChem BioAssay AID1159580 (chemical genetic matrix, 2015).
About 2,000 (36%) of roughly 5,500 compounds were called active. Inconclusive results (about 18%) are left out. Rule as the data show it: active = normalized growth mostly below about 0.91 (no sharp cut-off); inconclusive = no clear call, values can overlap the other calls; inactive = mostly above about 0.92. The list shows a part of the results.

Test: chemical genetic growth profiling, strain panel (AID 1159580);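 also: tested at 20 µM; growth read once vehicle control cultures reached saturation at 30 °C; 1 = growth at the plate median or of vehicle wells; lower values mean less growth of the strain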
Conditions: growth OD

Measured: normalized growth

CC1(C)S[C@@H]2[C@H](NC(=O)COc3ccccc3)C(=O)N2[C@H]1C(=O)O
inactive: S. cerevisiae deletion strains, locus YJR075W, strain HOC1, stronger effect = lower value 1 | S. cerevisiae deletion strains, locus YKL009W, strain mrt4, stronger effect = lower value 1.03 | S. cerevisiae deletion strains, locus YKL068W, stronger effect = lower value 1.02 | S. cerevisiae deletion strains, locus YKL085W, strain MDH1 (second series), stronger effect = lower value 1.01 | S. cerevisiae deletion strains, locus YKL085W, strain MDH1, stronger effect = lower value 1.01 | S. cerevisiae deletion strains, locus YKL160W, strain elf1, stronger effect = lower value 0.977 | S. cerevisiae deletion strains, locus YKL190W, strain CNB1, stronger effect = lower value 0.992 | S. cerevisiae deletion strains, locus YKR001C, strain vps1, stronger effect = lower value 1.03 | S. cerevisiae deletion strains, locus YKR026C, strain gcn3, stronger effect = lower value 0.983 | S. cerevisiae deletion strains, locus YKR091W, strain srl3, stronger effect = lower value 0.991 | S. cerevisiae deletion strains, locus YLL001W, strain dnm1, stronger effect = lower value 0.935 | S. cerevisiae deletion strains, locus YLL026W, stronger effect = lower value 0.983 | S. cerevisiae deletion strains, locus YLL041C, strain sdh2, stronger effect = lower value 0.999 | S. cerevisiae deletion strains, locus YLR027C, strain aat2, stronger effect = lower value 0.973 | S. cerevisiae deletion strains, locus YLR039C, strain RIC1, stronger effect = lower value 1.04 | S. cerevisiae deletion strains, locus YLR058C, strain SHM2, stronger effect = lower value 1 | S. cerevisiae deletion strains, locus YLR102C, strain apc9, stronger effect = lower value 1.02 | S. cerevisiae deletion strains, locus YLR113W, strain HOG1, stronger effect = lower value 0.994 | S. cerevisiae deletion strains, locus YLR221C, strain rsa3, stronger effect = lower value 1.01 | S. cerevisiae deletion strains, locus YLR258W, strain gsy2, stronger effect = lower value 0.999 | S. cerevisiae deletion strains, locus YLR262C, strain YPT6 (second series), stronger effect = lower value 0.968 | S. cerevisiae deletion strains, locus YLR262C, strain YPT6, stronger effect = lower value 1.04 | S. cerevisiae deletion strains, locus YLR268W, strain sec22, stronger effect = lower value 1.03 | S. cerevisiae deletion strains, locus YLR320W, strain mms22, stronger effect = lower value 0.99 | S. cerevisiae deletion strains, locus YLR330W, strain CHS5, stronger effect = lower value 1 | S. cerevisiae deletion strains, locus YLR342W, strain FKS1 (second series), stronger effect = lower value 0.976 | S. cerevisiae deletion strains, locus YLR342W, strain FKS1, stronger effect = lower value 0.975 | S. cerevisiae deletion strains, locus YLR357W, strain rsc2, stronger effect = lower value 0.992 | S. cerevisiae deletion strains, locus YLR370C, strain arc18, stronger effect = lower value 1 | S. cerevisiae deletion strains, locus YLR371W, strain rom2, stronger effect = lower value 1.02 | S. cerevisiae deletion strains, locus YLR384C, strain iki3, stronger effect = lower value 0.98 | S. cerevisiae deletion strains, locus YLR418C, strain cdc73, stronger effect = lower value 1.06 | S. cerevisiae deletion strains, locus YML016C, strain PPZ1, stronger effect = lower value 1.01 | S. cerevisiae deletion strains, locus YML032C, strain rad52, stronger effect = lower value 1.04 | S. cerevisiae deletion strains, locus YML120C, strain ndi1, stronger effect = lower value 0.995 | S. cerevisiae deletion strains, locus YML124C, strain tub3, stronger effect = lower value 1.03 | S. cerevisiae deletion strains, locus YMR058W, strain fet3, stronger effect = lower value 0.988 | S. cerevisiae deletion strains, locus YMR078C, strain ctf18, stronger effect = lower value 1.02 | S. cerevisiae deletion strains, locus YMR125W, strain sto1, stronger effect = lower value 1.01 | S. cerevisiae deletion strains, locus YMR129W, stronger effect = lower value 0.998 | S. cerevisiae deletion strains, locus YMR205C, strain PFK2, stronger effect = lower value 0.994 | S. cerevisiae deletion strains, locus YMR223W, strain ubp8, stronger effect = lower value 1.02 | S. cerevisiae deletion strains, locus YMR231W, strain pep5, stronger effect = lower value 1.01 | S. cerevisiae deletion strains, locus YMR263W, strain SAP30, stronger effect = lower value 1 | S. cerevisiae deletion strains, locus YMR307W, strain GAS1, stronger effect = lower value 0.989 | S. cerevisiae deletion strains, locus YNL067W, strain RPL9B, stronger effect = lower value 1.01 | S. cerevisiae deletion strains, locus YNL071W, strain lat1, stronger effect = lower value 1 | S. cerevisiae deletion strains, locus YNL128W, strain TEP1, stronger effect = lower value 1.01 | S. cerevisiae deletion strains, locus YNL153C, strain GIM3, stronger effect = lower value 1 | S. cerevisiae deletion strains, locus YNL183C, strain NPR1, stronger effect = lower value 0.937 | S. cerevisiae deletion strains, locus YNL209W, strain ssb2, stronger effect = lower value 1 | S. cerevisiae deletion strains, locus YNL233W, strain BNI4, stronger effect = lower value 1.01 | S. cerevisiae deletion strains, locus YNL248C, strain rpa49, stronger effect = lower value 1.03 | S. cerevisiae deletion strains, locus YNL250W, strain rad50, stronger effect = lower value 1.03 | S. cerevisiae deletion strains, locus YNL271C, strain bni1, stronger effect = lower value 1.02 | S. cerevisiae deletion strains, locus YNL298W, strain CLA4, stronger effect = lower value 1.04 | S. cerevisiae deletion strains, locus YNL307C, strain MCK1, stronger effect = lower value 1.03 | S. cerevisiae deletion strains, locus YNL322C, strain KRE1 (second series), stronger effect = lower value 0.997 | S. cerevisiae deletion strains, locus YNL322C, strain KRE1, stronger effect = lower value 1 | S. cerevisiae deletion strains, locus YNR049C, strain mso1, stronger effect = lower value 0.994 | S. cerevisiae deletion strains, locus YNR052C, strain pop2, stronger effect = lower value 1.01 | S. cerevisiae deletion strains, locus YOL006C, strain TOP1, stronger effect = lower value 1.05 | S. cerevisiae deletion strains, locus YOL012C, strain htz1 1.38 | S. cerevisiae deletion strains, locus YOL147C, strain pex11, stronger effect = lower value 1.02 | S. cerevisiae deletion strains, locus YOR001W, strain rrp6, stronger effect = lower value 0.983 | S. cerevisiae deletion strains, locus YOR061W, strain CKA2, stronger effect = lower value 1.02 | S. cerevisiae deletion strains, locus YOR069W, strain VPS5, stronger effect = lower value 1 | S. cerevisiae deletion strains, locus YOR070C, strain gyp1, stronger effect = lower value 1 | S. cerevisiae deletion strains, locus YOR080W, strain dia2, stronger effect = lower value 0.986 | S. cerevisiae deletion strains, locus YOR083W, strain WHI5, stronger effect = lower value 0.954 | S. cerevisiae deletion strains, locus YOR106W, strain vam3, stronger effect = lower value 0.963 | S. cerevisiae deletion strains, locus YOR136W, strain idh2, stronger effect = lower value 1.03 | S. cerevisiae deletion strains, locus YOR144C, strain elg1, stronger effect = lower value 1.02 | S. cerevisiae deletion strains, locus YOR184W, strain ser1, stronger effect = lower value 1.04 | S. cerevisiae deletion strains, locus YOR231W, strain MKK1, stronger effect = lower value 1.02 | S. cerevisiae deletion strains, locus YOR265W, strain rbl2, stronger effect = lower value 1 | S. cerevisiae deletion strains, locus YOR270C, strain vph1, stronger effect = lower value 1.01 | S. cerevisiae deletion strains, locus YOR290C, strain snf2, stronger effect = lower value 1.01 | S. cerevisiae deletion strains, locus YOR316C, strain cot1, stronger effect = lower value 1.02 | S. cerevisiae deletion strains, locus YPL051W, strain arl3, stronger effect = lower value 0.982 | S. cerevisiae deletion strains, locus YPL055C, strain LGE1, stronger effect = lower value 1.01 | S. cerevisiae deletion strains, locus YPL078C, strain atp4, stronger effect = lower value 0.955 | S. cerevisiae deletion strains, locus YPL106C, strain sse1, stronger effect = lower value 0.998 | S. cerevisiae deletion strains, locus YPL240C, strain hsp82, stronger effect = lower value 1 | S. cerevisiae deletion strains, locus YPL241C, strain CIN2, stronger effect = lower value 1 | S. cerevisiae deletion strains, locus YPL256C, strain CLN2, stronger effect = lower value 0.968 | S. cerevisiae deletion strains, locus YPR119W, strain clb2, stronger effect = lower value 1.02 | S. cerevisiae deletion strains, locus YPR141C, strain kar3, stronger effect = lower value 1.03 | S. cerevisiae deletion strains, locus YPR163C, strain tif3, stronger effect = lower value 1.04 | S. cerevisiae deletion strains, locus YPR167C, strain met16, stronger effect = lower value 1.02 | S. cerevisiae deletion strains, strain wtn01, stronger effect = lower value 1.02 | S. cerevisiae strains, strain wild type, stronger effect = lower value 1.01
